Source: PubChem BioAssay (Tox21)
Values joined by “and” are separate entries in the source; they are usually repeats but may differ in a detail not shown here. Equal entries are not always repeated. Results filed as inconclusive are left out. Some structures have more than one record in an assay (separate samples or runs), and their calls can disagree. Active and inactive are the calls of the source. Unless noted, the call rests on the fitted dose curve.

How the values were obtained:
[1] = biological target: Gonadotropin-releasing hormone receptor (Homo sapiens) (UniProt P30968); experiment: Human gonadotropin-releasing hormone receptor (GnRHR) small molecule agonists, calcium flux assay in GnRHR-HEK293 cells (AID 1920063); settings: calcium flux fluorescence, agonist mode; series mostly up to 57.6 µM; further: nearly all actives have a fitted effect of over 35% in size
In short: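 We seeded human GnRHR-expressing HEK293 cells for 18 hours, loaded them with calcium dye for an hour at 37 C, added test compounds, and recorded fluorescence intensity kinetically for three minutes.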

[2] = biological target: KiSS-1 receptor (Homo sapiens) (UniProt Q969F8); experiment: Human kisspeptin (KISS1R) small molecule agonists, calcium flux assay in KISS1R-HEK293 cells (AID 1920064; active means well fitted activation curve with a large enough effect in the repeat runs); settings: KISS1R-HEK293, calcium flux fluorescence, agonist; series mostly up to 76.8 µM
In short: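 Kinetic calcium assay, 1 s sampling over 3 min at Ex/Em 480/540, in HEK293 cells engineered with human KISS1R; compounds delivered in DMSO after 1 h dye loading.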

[3] = G protein-coupled receptor (GPCR) small molecule agonists, calcium flux assay: HEK293 wild type cell line counter screen (AID 1920065); settings: HEK293 WT calcium flux, fluorescence, agonist mode; series mostly up to 57.6 µM
In short: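 Calcium-sensitive dye, loaded 1 h at 37 C into cells cultured 18 h, reports compound-evoked calcium release as fluorescence (Ex/Em 480/540), measured over 3 min. Agonist mode; 15-point titrations, triplicate.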

[4] = p53 small molecule agonists, cell-based qHTS assay with human liver microsomes (AID 1963577); settings: HCT-116 p53RE-bla with human liver microsomes, ratio, 16 h; series mostly up to 66 µM;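 further: p53 response element beta-lactamase reporter cells with liver microsomes plus NADPH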
In short: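 With metabolic activation: human liver microsomes (0.5 mg/mL final) plus NADPH (0.5 mg/mL final) added alongside compounds to p53RE-bla cells; 16 h 37 C exposure; beta-lactamase read by LiveBLAzer fluorescence.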

[5] = p53 small molecule agonists, cell-based qHTS assay with rat liver microsomes (AID 1963578); settings: HCT-116 p53RE-bla, beta-lactamase ratio, 16 h; series mostly up to 66 µM
In short: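 Metabolic activation by rat liver microsomes and NADPH, each 0.5 mg/mL final, added right after compounds to p53RE-bla reporter cells (4,000/well, plated 5 h earlier). 16 h at 37 C, then LiveBLAzer substrate for 2 h at room temperature in the dark; fluorescence read-out.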

[6] = p53 small molecule agonists, cell-based qHTS assay with human liver microsomes: qHTS cell viability counter screen (AID 1963579); settings: p53RE-bla HCT-116 viability, ATP luminescence, 16 h, HLM; series mostly up to 66 µM; further: nearly all actives have a fitted effect of over 45% in size
In short: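 Metabolic activation used human liver microsomes and NADPH, both 0.5 mg/mL final, over 16 hours at 37 C on p53RE-bla cells (4,000/well). Cytotoxicity measured by CellTiter-Glo luminescence, 30 min at room temperature.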

[7] = p53 small molecule agonists, cell-based qHTS assay with rat liver microsomes: qHTS cell viability counter screen (AID 1963580); settings: p53RE-bla HCT-116 + rat microsomes, ATP viability, 16 h; series mostly up to 66 µM; further: nearly all actives have a fitted effect of over 45% in size
In short: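 HCT-116 p53RE-bla, 4,000 cells/well, 5 h pre-incubation; cpd + rat liver microsomes 0.5 mg/mL + NADPH 0.5 mg/mL (final); 16 h, 37 C; CellTiter-Glo, 30 min RT; luminescence.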

[8] = p53 small molecule agonists, cell-based qHTS assay: qHTS cell viability counter screen (AID 1963581); settings: p53RE-bla HCT-116 viability, ATP luminescence, 16 h; series mostly up to 66 µM; further: nearly all actives have a fitted effect of over 45% in size
In short: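 Following 5 h attachment, HCT-116 p53RE-bla cells took up compound for 16 h at 37 C; the reporter was read with B/G FRET substrate (2 h RT), and viability then via CellTiter-Glo ATP luminescence.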

[9] = biological target: 5-hydroxytryptamine receptor 2A (Homo sapiens) (UniProt P28223); experiment: 5-hydroxytryptamine receptor 2A (HTR2A) small molecule antagonists, cell-based qHTS assay (AID 1963586); settings: HTR2A-CHO cells, DOI-induced calcium flux, fluorescence; series mostly up to 61.5 µM; further: nearly all actives have a fitted effect of over 45% in size
In short: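 Antagonist-mode intracellular calcium assay: DOI (4 nM) added after 5 min compound pre-incubation at room temperature to dye-loaded HTR2A-CHO cells. Fluorescence followed for 3 min, sampled every second.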

[10] = biological target: 5-hydroxytryptamine receptor 2A (Homo sapiens) (UniProt P28223); experiment: 5-hydroxytryptamine receptor 2A (HTR2A) small molecule agonists, cell-based qHTS assay (AID 1963587); settings: HTR2A-CHO cells, calcium flux fluorescence, agonist mode; series mostly up to 76.8 µM; further: nearly all actives have a fitted effect of over 30% in size
In short: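 Kinetic calcium-flux fluorescence (2 min, 1 sec intervals) after compound addition in agonist mode. HTR2A-CHO cells were cultured 18 h, then dye-loaded 1 h at 37 C.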

[11] = biological target: Muscarinic acetylcholine receptor M1 (Homo sapiens) (UniProt P11229); experiment: Cholinergic receptor muscarinic 1 (CHRM1) small molecule antagonists, cell-based qHTS assay (AID 1963588); settings: CHRM1-CHO antagonist mode, calcium flux fluorescence; series mostly up to 61.5 µM; further: nearly all actives have a fitted effect of over 40% in size
In short: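 CHRM1-CHO calcium-flux assay, antagonist mode. Cells were seeded 18 h, dye-loaded 1 h at 37 C and given compound for 5 min at RT, then acetylcholine was added at 50nM. FDSS fluorescence was read 3 min; 15 concentrations, three runs.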

[12] = biological target: Muscarinic acetylcholine receptor M1 (Homo sapiens) (UniProt P11229); experiment: Cholinergic receptor muscarinic 1 (CHRM1) small molecule agonists, cell-based qHTS assay (AID 1963589); settings: CHRM1-CHO cells, agonist mode, calcium flux fluorescence; series mostly up to 76.8 µM; further: nearly all actives have a fitted effect of over 35% in size
In short: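 Measures agonist-induced intracellular calcium rise. Stable human CHRM1 CHO line, 1 h dye load at 37 C, compounds from DMSO, kinetic fluorescence read.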

[13] = cAMP Responsive Elements (CRE) small molecule antagonists, cell-based qHTS assay (AID 1963591; active means well fitted inhibition curve with a large enough effect in the signal ratio in the repeat runs, not every such curve was filed as active; the % refers to the signal ratio); settings: CRE-bla HEK293T, beta-lactamase FRET ratio; series mostly up to 92.4 µM
In short: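 HEK293T cells carrying a CRE-driven beta-lactamase reporter receive compound and NKH477 (0.25 uM final) for 3 h. Fluorescence from LiveBLAzer B/G FRET substrate is read after 2 h at room temperature.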

[14] = biological target: Beta-2 adrenergic receptor (Homo sapiens) (UniProt P07550); experiment: Adrenergic beta2 receptor (ADRB2) small molecule antagonists, cell-based qHTS assay (AID 1963592); settings: CHO-ADRB2 cells, isoproterenol-stimulated cAMP HTRF ratio, 0.5 h; series mostly up to 92.4 µM; further: nearly all actives have a fitted effect of over 50% in size
In short: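 Cells (CHO, stable ADRB2 overexpression) incubated 18-20hr at 37C; compounds added from DMSO; agonist mix (1nM isoproterenol, 100uM IBMX, 25uM Ro-20-1724) added; 0.5hr RT; d2-cAMP and anti-cAMP-cryptate added; 1hr RT; 665/615 nm read.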

[15] = biological target: Beta-2 adrenergic receptor (Homo sapiens) (UniProt P07550); experiment: Adrenergic beta2 receptor (ADRB2) small molecule agonists, cell-based qHTS assay (AID 1963593); settings: CHO-ADRB2 cells, cAMP HTRF, 30 min; series mostly up to 92.4 µM;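 further: CHO cells stably overexpressing human ADRB2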
In short: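 CHO cells stably over-expressing ADRB2 were plated overnight at 37C, then dosed with compounds plus a stimulation mix containing 100uM IBMX and 25uM Ro-20-1724 for 0.5hr at room temperature. cAMP was measured by HTRF competition, 1hr.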

[16] = biological target: D(2) dopamine receptor (Homo sapiens) (UniProt P14416); experiment: Dopamine D2 receptor (DRD2) small molecule antagonists, cell-based qHTS assay (AID 1963595; active means well fitted inhibition curve with a large enough effect in the signal ratio in the repeat runs, with a control signal flat; the % refers to the signal ratio); settings: HEK293-DRD2 cAMP HTRF antagonist mode; series mostly up to 92.4 µM
In short: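 HEK293 cells stably expressing DRD2, preincubated with 0.1 mM Ro20-1724 and compounds 10 min, were stimulated with 200 nM NKH477 plus 12 nM quinpirole for 30 min at room temperature; cAMP measured by HTRF (665/620 nm).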

[17] = Nuclear factor erythroid 2-related factor 2/antioxidant responsive element (Nrf2/ARE) small molecule agonists: luciferase reporter gene qHTS assay in human keratinocytes (AID 1919969); settings: KeratinoSens HaCaT ARE-luciferase, luminescence, 24 h; series mostly up to 92.4 µM; further: nearly all actives have a fitted effect of over 35% in size; further: potency means the concentration at half of the fitted maximal effect
[18] = p53 small molecule agonists, cell-based qHTS assay (AID 1963582; active means well fitted activation curve with a large enough effect in the signal ratio in the repeat runs, not every such curve was filed as active; the % refers to the signal ratio); settings: HCT-116 p53RE-bla reporter, beta-lactamase FRET ratio, 16 h; series mostly up to 66 µM
In short: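 In this cell-based concentration-response screen, a p53 response element drives beta-lactamase; cells received DMSO-borne compounds after 5 h culture and were incubated a further 16 h before FRET substrate development.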

[19] = cAMP Responsive Elements (CRE) small molecule agonists, cell-based qHTS assay (AID 1963590); settings: CRE-bla HEK293T, beta-lactamase FRET ratio, 3 h; series mostly up to 92.4 µM
In short: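 A CRE-responsive beta-lactamase reporter in HEK 293T cells was used. Treatment ran 3 h at 37 C; detection used LiveBLAzer B/G FRET substrate for 2 h at room temperature.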

[20] = biological target: D(2) dopamine receptor (Homo sapiens) (UniProt P14416); experiment: Dopamine D2 receptor (DRD2) small molecule agonists, cell-based qHTS assay (AID 1963594); settings: HEK293-DRD2 cAMP HTRF, agonist mode, 30 min; series mostly up to 92.4 µM; further: nearly all actives have a fitted effect of over 35% in size
In short: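 cAMP accumulation in DRD2-HEK293 cells measured by HTRF after 1 h detection; compounds added 10 min before NKH477 (200nM […]) forskolin-analogue stimulation, 30 min at room temperature, with Ro20-1724 present at 0.1 mM final.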
On the % scale 0 is the no-effect control and ±100 the full control effect.

KiSS-1 receptor (Homo sapiens), sequence (Q969F8 whole entry, looked up): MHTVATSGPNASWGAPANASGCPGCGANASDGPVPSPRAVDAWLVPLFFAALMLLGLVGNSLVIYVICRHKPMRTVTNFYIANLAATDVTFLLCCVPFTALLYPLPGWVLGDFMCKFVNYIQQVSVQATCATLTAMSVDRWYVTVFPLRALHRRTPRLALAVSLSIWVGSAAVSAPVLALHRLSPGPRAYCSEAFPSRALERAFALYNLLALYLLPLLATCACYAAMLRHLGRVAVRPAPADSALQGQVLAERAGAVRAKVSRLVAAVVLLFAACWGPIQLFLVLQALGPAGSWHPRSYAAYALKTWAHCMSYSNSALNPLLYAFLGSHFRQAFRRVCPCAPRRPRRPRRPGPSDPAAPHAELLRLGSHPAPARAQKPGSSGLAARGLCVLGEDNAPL
Beta-2 adrenergic receptor (Homo sapiens), sequence (P07550 whole entry, looked up): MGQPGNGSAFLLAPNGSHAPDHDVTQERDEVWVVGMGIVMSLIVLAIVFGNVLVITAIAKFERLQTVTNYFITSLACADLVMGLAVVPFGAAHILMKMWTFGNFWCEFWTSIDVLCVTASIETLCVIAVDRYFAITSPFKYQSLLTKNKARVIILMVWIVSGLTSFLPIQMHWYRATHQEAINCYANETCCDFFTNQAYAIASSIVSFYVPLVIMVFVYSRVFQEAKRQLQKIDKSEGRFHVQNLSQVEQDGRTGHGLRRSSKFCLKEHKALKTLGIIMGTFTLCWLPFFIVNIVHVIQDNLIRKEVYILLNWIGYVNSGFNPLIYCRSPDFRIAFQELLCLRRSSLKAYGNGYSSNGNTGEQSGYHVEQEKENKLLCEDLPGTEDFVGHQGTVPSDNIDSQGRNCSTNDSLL
Muscarinic acetylcholine receptor M1 (Homo sapiens), sequence (P11229 whole entry, looked up): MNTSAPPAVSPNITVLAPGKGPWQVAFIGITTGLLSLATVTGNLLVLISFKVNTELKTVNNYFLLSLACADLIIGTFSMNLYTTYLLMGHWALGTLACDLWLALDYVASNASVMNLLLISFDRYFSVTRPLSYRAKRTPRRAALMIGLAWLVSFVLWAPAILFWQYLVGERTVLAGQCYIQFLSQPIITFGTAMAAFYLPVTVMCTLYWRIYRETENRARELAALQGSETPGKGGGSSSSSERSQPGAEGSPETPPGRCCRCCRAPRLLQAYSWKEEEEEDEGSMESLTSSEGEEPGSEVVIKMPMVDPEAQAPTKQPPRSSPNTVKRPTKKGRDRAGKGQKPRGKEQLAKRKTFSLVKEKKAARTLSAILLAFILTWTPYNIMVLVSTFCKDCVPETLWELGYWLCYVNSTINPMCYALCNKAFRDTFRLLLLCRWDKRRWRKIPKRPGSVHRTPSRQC
5-hydroxytryptamine receptor 2A (Homo sapiens), sequence (P28223 whole entry, looked up): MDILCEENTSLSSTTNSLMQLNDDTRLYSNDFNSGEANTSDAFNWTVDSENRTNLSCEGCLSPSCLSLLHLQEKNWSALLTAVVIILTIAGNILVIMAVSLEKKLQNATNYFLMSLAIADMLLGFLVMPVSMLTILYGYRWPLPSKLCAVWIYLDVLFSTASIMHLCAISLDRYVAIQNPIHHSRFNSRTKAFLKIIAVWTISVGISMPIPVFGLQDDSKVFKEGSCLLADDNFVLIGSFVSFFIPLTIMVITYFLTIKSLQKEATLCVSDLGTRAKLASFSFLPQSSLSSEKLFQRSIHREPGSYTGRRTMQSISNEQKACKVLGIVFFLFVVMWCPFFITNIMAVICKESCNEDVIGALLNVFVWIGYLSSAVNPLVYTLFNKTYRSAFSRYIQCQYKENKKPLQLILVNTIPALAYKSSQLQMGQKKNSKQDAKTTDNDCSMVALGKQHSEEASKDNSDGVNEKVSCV
D(2) dopamine receptor (Homo sapiens), sequence (P14416 whole entry, looked up): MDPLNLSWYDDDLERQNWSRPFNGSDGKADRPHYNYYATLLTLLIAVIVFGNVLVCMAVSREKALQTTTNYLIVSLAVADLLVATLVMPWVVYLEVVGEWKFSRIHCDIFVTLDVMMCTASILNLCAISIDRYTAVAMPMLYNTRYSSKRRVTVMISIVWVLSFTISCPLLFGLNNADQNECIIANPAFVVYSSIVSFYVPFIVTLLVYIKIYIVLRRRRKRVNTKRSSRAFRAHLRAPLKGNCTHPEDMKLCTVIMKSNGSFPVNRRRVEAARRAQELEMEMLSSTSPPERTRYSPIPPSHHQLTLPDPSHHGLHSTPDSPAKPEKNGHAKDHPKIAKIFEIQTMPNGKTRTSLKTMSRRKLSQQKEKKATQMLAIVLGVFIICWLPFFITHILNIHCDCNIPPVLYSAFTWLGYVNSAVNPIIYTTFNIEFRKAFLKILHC
Gonadotropin-releasing hormone receptor (Homo sapiens), sequence (P30968 whole entry, looked up): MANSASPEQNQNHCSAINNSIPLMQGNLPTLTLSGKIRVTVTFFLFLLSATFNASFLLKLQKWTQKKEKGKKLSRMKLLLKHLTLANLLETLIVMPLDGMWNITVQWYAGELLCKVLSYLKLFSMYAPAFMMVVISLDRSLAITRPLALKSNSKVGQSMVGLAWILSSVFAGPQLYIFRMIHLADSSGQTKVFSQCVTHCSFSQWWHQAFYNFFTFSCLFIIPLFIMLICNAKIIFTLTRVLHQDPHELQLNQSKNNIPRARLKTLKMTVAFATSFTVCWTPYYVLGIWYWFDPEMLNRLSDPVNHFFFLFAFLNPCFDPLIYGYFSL

CC(=O)c1ccc(O)cc1
inactive: Potency [1] | Potency [2] | Potency [3] | Potency [4] | Potency [5] | Potency [6] | Potency [7] | Potency [8] | Potency [9] | Potency [10] | Potency [11] | Potency [12] | Potency [13] | Potency [14] | Potency [15] | Potency [16]

CN(C)c1nc(N(C)C)nc(N(C)C)n1
inactive: Potency [1] | Potency [2] | Potency [3] | Potency [5] | Potency [6] | Potency [7] | Potency [8] | Potency [18] | Potency [19] | Potency [13] | Potency [14] | activation [15] 17.3% [at 8.39 µM] | Potency [16]
3.94 µM (active) and inactive: Potency [17]

C/C=C(C)/C=C/C=C(C)C
active: Potency [17] 60.4 µM and 54.5 µM
inactive: Potency [1] | Potency [2] | Potency [3] | Potency [4] | Potency [5] | Potency [6] | Potency [18] | Potency [10] | Potency [11] | Potency [12] | Potency [19] | Potency [13] | Potency [14] | Potency [15] | Potency [16]

CC(C)(CO)COC(=O)C(C)(C)CO
inactive: Potency [17] | Potency [1] | Potency [2] | Potency [3] | Potency [4] | Potency [6] | Potency [7] | Potency [18] | Potency [9] | Potency [10] | Potency [19] | Potency [13] | Potency [14] | Potency [20] | Potency [16]

O=C(c1cc(O)c(O)c(O)c1)c1ccc(O)c(O)c1O
inactive: Potency [1] | Potency [2] | Potency [3] | Potency [4] | Potency [5] | Potency [6] | Potency [7] | Potency [8] | Potency [9] | Potency [10] | Potency [11] | Potency [12] | Potency [19] | Potency [13] | Potency [20] | Potency [16]

CC[N+](CC)(CC(=O)Nc1c(C)cccc1C)Cc1ccccc1
inactive: Potency [17] | Potency [1] | Potency [2] | Potency [3] | Potency [6] | Potency [7] | Potency [8] | Potency [9] | Potency [10] | Potency [11] | Potency [12] | Potency [19] | Potency [13] | Potency [14] | Potency [15] | Potency [16]

CC1(C)OC[C@@H]2O[C@@]3(C(=O)O)OC(C)(C)O[C@H]3[C@@H]2O1
inactive: Potency [1] | Potency [2] | Potency [3] | Potency [6] | Potency [7] | Potency [8] | Potency [9] | Potency [10] | Potency [11] | Potency [12] | Potency [19] | Potency [14] | Potency [15] | Potency [20] | Potency [16]

CCCCC(CC)C(=O)O (stereo not given)
inactive: Potency [17] | Potency [1] | Potency [2] | Potency [3] | Potency [6] | Potency [7] | Potency [8] | Potency [9] | Potency [10] | Potency [11] | Potency [12] | Potency [19] | Potency [13] | Potency [14] | Potency [15] | Potency [20] | Potency [16]
